From PubChem BioAssay AID1159580 (chemical genetic matrix, 2015) come the findings set out here.

The test can be described thus: chemical genetic growth profiling, strain panel (AID 1159580).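 Also: tested at 20 µM; growth read once vehicle control cultures reached saturation at 30 °C; 1 = growth at the plate median or of vehicle wells; lower values mean less growth of the strain.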 Conditions: S. cerevisiae deletion strains, growth OD.
Where [1] appears, read: locus YDR150W, strain NUM1, stronger effect = lower value.
Setting [2] is: locus YGR078C, strain PAC10, stronger effect = lower value.
The mark [3] stands for this setting: locus YJR075W, strain HOC1, stronger effect = lower value.
[4] abbreviates: locus YMR263W, strain SAP30, stronger effect = lower value.
[5] abbreviates: locus YNL153C, strain GIM3, stronger effect = lower value.
Where [6] appears, read: locus YNL322C, strain KRE1, stronger effect = lower value.
[7] abbreviates: locus YPL055C, strain LGE1, stronger effect = lower value.
[8] abbreviates: locus YPL241C, strain CIN2, stronger effect = lower value.
[9] abbreviates: locus YAL040C, strain CLN3, stronger effect = lower value.
Setting [10] is: locus YCL061C, strain MRC1 (second series), stronger effect = lower value.
[11] abbreviates: locus YDR363W, strain ESC2, stronger effect = lower value.
[12] abbreviates: locus YER002W, strain NOP16, stronger effect = lower value.
Where [13] appears, read: locus YMR307W, strain GAS1, stronger effect = lower value.
Where [14] appears, read: locus YNL197C, strain WHI3, stronger effect = lower value.
Where [15] appears, read: locus YNL224C, strain SQS1, stronger effect = lower value.
Where [16] appears, read: locus YOR083W, strain WHI5 (second series), stronger effect = lower value.

Molecules are shown by their SMILES. The campaign covered roughly 5,500 compounds. About 2,000 (36%) were called active. Not shown: some 18% with an inconclusive outcome. This is one part of the list. Values without a mark were called inactive. Rule as the data show it: active = normalized growth mostly below about 0.91 (no sharp cut-off); inconclusive = no clear call, values can overlap the other calls; inactive = mostly above about 0.92.

Regarding `OC1(c2ccc(Cl)cc2)CSc2nc3cc(C(F)(F)F)ccc3n21` (centres undefined), the normalized growth was 1.03 (locus YAL013W, strain DEP1, stronger effect = lower value); 1 (locus YBR229C, strain ROT2, stronger effect = lower value); 0.995 (locus YDL101C, strain DUN1, stronger effect = lower value); 1.01 under setting [1]; 1.02 (locus YEL061C, strain CIN8, stronger effect = lower value); 1 under setting [2]. The normalized growth (locus YHR030C, strain SLT2, stronger effect = lower value) is 1.02; the normalized growth (locus YHR087W, strain rtc3, stronger effect = lower value) is 1.03; the normalized growth (locus YJR043C, strain POL32, stronger effect = lower value) was 1.01; the normalized growth under setting [3] is 1; the normalized growth (locus YLR039C, strain RIC1, stronger effect = lower value) is 1.09; the normalized growth (locus YLR058C, strain SHM2 (second series), stronger effect = lower value) was 1.02. Further, the normalized growth runs as follows: (locus YLR085C, strain ARP6, stronger effect = lower value) 1.11; (locus YLR262C, strain YPT6, stronger effect = lower value) 1.12; (locus YML094W, strain GIM5, stronger effect = lower value) 1.07; (locus YMR219W, strain ESC1, stronger effect = lower value) 1.01; under setting [4], 1.02; under setting [5], 0.991. Moreover, the normalized growth reads like this: (locus YNL298W, strain CLA4 (second series), stronger effect = lower value) 1.1; under setting [6], 1.02; (locus YNR030W, strain Alg12, stronger effect = lower value) 1.09; (locus YOL006C, strain TOP1, stronger effect = lower value) 1.08; under setting [7], 0.998; under setting [8], 1.04. Moreover, under “locus YPR135W, strain CTF4, stronger effect = lower value”, the normalized growth was 1.02.

For the molecule `CN1CCN(c2ccc3ccccc3n2)CC1`, the normalized growth under setting [9] is 1.04; the normalized growth under setting [10] is 0.996; the normalized growth under setting [1] was 1; the normalized growth under setting [11] is 0.982; the normalized growth under setting [12] is 1; the normalized growth under setting [2] was 1.01. Further, the normalized growth under setting [3] was 0.982; the normalized growth under setting [13] is 1; the normalized growth (locus YNL175C, strain NOP13, stronger effect = lower value) is 1.02; the normalized growth under setting [14] is 1; the normalized growth under setting [15] was 1.01; the normalized growth under setting [6] is 0.982. For the same molecule, the normalized growth is 1.03 under setting [16], 0.925 under setting [7] and 0.993 under setting [8].

In the case of `CN1CCN(c2nc3cc(C(F)(F)F)ccc3n3cccc23)CC1`, the normalized growth runs as follows: under setting [9], 1; under setting [10], 0.985; under setting [11], 0.908; under setting [12], 1.01; under setting [2], 1.01; under setting [3], 0.971. Also, the normalized growth by setting is: under setting [4], 1; under setting [13], 0.867 (active); (locus YNL128W, strain TEP1, stronger effect = lower value) 1.05; under setting [5], 0.88; under setting [14], 1.06; under setting [15], 1.03. The normalized growth under setting [6] is 0.972 and the normalized growth under setting [16] is 0.919.
